Data as given in ChEMBL document CHEMBL3988442, “University of Dundee, Small-Polar-MMV Screening Library” (2021).
Screen size: about 48,000 compounds; about 13,000 (27%) showed an effect of 50% or more. The list shows a part of the results.

These molecules were tested on Wolbachia pipientis (assay: Anti-Wolbachia Cell-Based Screen). Conditions: 5 µM.
Format: functional
Parameters: scale not given: in the data most compounds retested in dose-response had high values

Structure (SMILES)	Percent Effect
CCNC(=O)CCS(=O)(=O)Cc1ccn(-c2cccc(F)c2)n1	-7.781%
Cn1cc(-c2c(C#N)c(N)nc3c2CCc2[nH]ccc2-3)cc1C#N	-2.103%
CCOc1c(Cl)cc(/C=C/c2ncc(C(=O)O)s2)cc1OC	82.8%
Cc1nc2sccn2c1C(=O)N1CCn2nc(C(=O)NC3CC3)cc2C1	8.039%
CCc1nc(C2CCCN(c3ncccn3)C2)no1 (stereo not drawn)	22.68%
COc1cc2[nH]c(=O)c(CN3CCC[C@@H]3C(N)=O)cc2c(OC)c1OC	-9.081%
O=C(C1CC1)N1CC[C@H](c2nc3ccccc3o2)C1	7.952%
O=C(c1ccccn1)N1CCc2ncnc(-c3ccncc3)c2CC1	88.26%
O=C(Cc1ccc(F)cc1)NCC1CCN(Cc2ccsc2)CC1	152.7%
Cc1nc(CC(=O)N2CCC(Nc3cccnn3)CC2)cs1	10.36%
O=C(c1c[nH]c2ncccc12)N(Cc1ccco1)C1CCCC1	4.323%
O=C(c1ncoc1-c1ccco1)N1CCCN(c2nccs2)CC1	-20.95%
CC(C)(CNC(=O)C1(c2ccccc2)CCOCC1)C(=O)O	1.32%
Cc1nn(CC(=O)O)c(C)c1NS(=O)(=O)c1cc2ccccc2s1	90.4%
CC(C)Cc1cc(C(=O)NCC(c2ccc(F)cc2)N(C)C)n(C)n1 (stereo not drawn)	-14.68%
O=C(NC1CC1)C1CCCN(c2cccc(C(F)(F)F)n2)C1 (stereo not drawn)	-13%
CCOc1c(Br)cc(CNCCc2nnc3n2CCCCC3)cc1OC.Cl	15.42%
COc1ncccc1NC(=O)N1CCOCC1C (stereo not drawn)	13.85%
CN(C)c1nc(CNC(=O)NC2CCc3ccccc32)cs1 (stereo not drawn)	14.75%
COCCc1noc(CN(C)C(=O)C(C)N2CCc3ccccc3C2)n1 (stereo not drawn)	110.4%
OCCN(Cc1nc(-c2ccc3c(c2)OCO3)no1)Cc1cccs1	121.2%
Cc1cc(CNCC2CCCN(C(=O)OC(C)(C)C)C2)no1 (stereo not drawn)	-1.865%
Cn1c2ccccc2c2ncn(CCN3CCOCC3)c(=O)c21	100.8%
Cc1cccc(NC(=O)CN2C(=O)CC(C)(C)c3ccccc32)n1	106.1%
O=C(NCCc1ccncc1)c1cccnc1OCC(F)(F)F	113.2%

Structure (SMILES)	Percent Effect
CCN1CC2(CCNCC2)COc2ccccc2S1(=O)=O.O=C(O)C(F)(F)F	12.77%
CN(C)S(=O)(=O)N1CCCC(CCC(=O)Nc2ccc(Cl)cc2)C1 (stereo not drawn)	1.788%
Cc1cccc2nc(CN3CCCC(C)C3)cc(=O)n12 (stereo not drawn)	12.06%
CCS(=O)(=O)N1CCC(c2nc3ccc(-c4ccccc4)cn3n2)CC1	-9.682%
Cn1c(SCc2noc(C(C)(C)C)n2)nnc1C1CCS(=O)(=O)C1 (stereo not drawn)	11.73%
CN1CC(C(=O)NCCc2ccc(Br)cc2F)CC1=O (stereo not drawn)	108.1%
CN1CCCN(C(=O)c2nc3sccn3c2-c2ncc[nH]2)CC1	108%
COc1ccc(S(=O)(=O)N2CCCC3(CCCN3S(C)(=O)=O)C2)cc1 (stereo not drawn)	-14.23%
COc1ccc(CCNC(=O)N2CCN(C)[C@@H]3CS(=O)(=O)C[C@@H]32)cc1	3.976%
CC(=O)N1CCC(c2[nH]ncc2S(C)(=O)=O)CC1	87.45%
Cc1ccc(OCC(=O)N2C[C@@H]3CN(C)CCO[C@@H]3C2)cc1.O=C(O)C(F)(F)F	-15%
OCCN1CCN(Cc2coc(-c3ccccc3)n2)CC1	106.5%
CN(Cc1cccc(OC(F)(F)F)c1)C(=O)Cc1ccon1	-6.414%
CN1CC[C@H](N(C)Cc2ccccc2)C[C@H](O)C1	67.42%
Cc1cccc(-c2nnc(C(C)NCCn3cc(C)cn3)o2)c1 (stereo not drawn)	-10.86%
Cc1nc(CN2CCCC(c3cnccn3)C2)cs1 (stereo not drawn)	124.4%
CN(Cc1nc(CC2CC2)no1)CC1Cc2ccccc2O1 (stereo not drawn)	1.11%
COc1ccccc1OCc1cc(C(=O)N2C[C@@H](C)O[C@@H](C)C2)n[nH]1	-20.33%
Cc1n[nH]cc1CNc1ccc2c(c1)N(C(=O)OC(C)(C)C)CCC2	-11.3%
O=C(Nc1cc(C(F)(F)F)c[nH]c1=O)N1CCOCC1	95.88%
Cn1cc(-c2cc(-c3cnn(C)c3)n(CC(=O)NC3CC3)n2)cn1	98.73%
COc1ccncc1NCc1cscn1	0.2861%
Cc1nc(C)c(CCNC(Cc2ccncc2)C(F)(F)F)s1 (stereo not drawn)	2.095%
Cn1nc(CN2CCCC2)c2c1CN(CC1CC1)CC2.O=C(O)C(F)(F)F.O=C(O)C(F)(F)F	104.5%
CCN(Cc1cccc(NC(=O)COCCOC)c1)C(C)=O	-8.699%

Structure (SMILES)	Percent Effect
OC1(CNCCc2nc(Cc3ccccc3)no2)CNCCOC1 (stereo not drawn)	14.79%
C1CC(N2Cc3nnn(CC4CC4)c3C(COCC3CC3)C2)C1.O=C(O)C(F)(F)F (stereo not drawn)	96.7%
Cc1cc(C)n(CC2CN(Cc3nnsc3Cl)CCO2)n1 (stereo not drawn)	2.291%
N#Cc1ccc(N2CC3(CCN(c4nccs4)C3)C2)nc1.O=CO.O=CO	-6.647%
O=C(NCCc1cccs1)[C@]12COC[C@H]1CN(C1CCOCC1)C2.O=C(O)C(F)(F)F	-30.21%
CC(C)C1CN(S(=O)(=O)c2cccc(C#N)c2)CCS1 (stereo not drawn)	-18.57%
CCCSCC(=O)N1C[C@H]2CC[C@@H]1CN(c1ncccn1)C2	28.59%
CCc1cc(NCc2cccnc2N2CCCCC2)n2ncnc2n1	-26.62%
CS(=O)(=O)N1C[C@@H]2CC[C@H](C1)N(CCC(=O)NCc1ccccc1F)C2	-8.664%
O=C(NC1CCC1)[C@H]1CCS(=O)(=O)[C@@H]2CN(CCc3ccccc3)C[C@H]12.O=C(O)C(F)(F)F	0.08141%
CCN1CCN(c2ccc(C(=O)NCc3cc(C)no3)cc2F)CC1	-18.85%
O=C(Nc1cn[nH]c1)N(CCCO)C1CCc2ccccc21 (stereo not drawn)	-15.52%
O=C(CS(=O)(=O)C1CCCC1)NC(c1ccc(F)cc1)C1CC1 (stereo not drawn)	106.7%
CCOCc1nnc(NCc2cccnc2)o1	-1.439%
c1cnn(C2CN(CCCOc3ccc4c(c3)OCO4)C2)c1	-8.072%
O=C(O)[C@@H]1CN(C(=O)c2ccc3[nH]nnc3c2)C[C@H]1c1cccc(F)c1	0.7419%
Cc1noc([C@@H]2CC[C@@H]3[C@@H](CCN3S(=O)(=O)C3CC3)O2)n1	-8.52%
CC(NC(=O)N(C)Cc1ccncc1)c1cn(-c2ccccc2)nn1 (stereo not drawn)	-5.138%
CN(C)c1cccc(C(=O)Nc2cnn(CC(N)=O)c2)c1	-9.995%
CC(=O)N1CC2(CCN(C(=O)c3ccoc3)C2)C1	-7.067%
CCOCC(=O)N1C[C@H]2CN(CC3CC3)C(=O)[C@H]2C1	-26.93%
O=C(NCc1ccc(-n2cncn2)nc1)c1cc(Cl)ccn1	100.5%
Cc1cc(CN(C)C2CCCN(Cc3noc(C)n3)C2)on1 (stereo not drawn)	4.561%
